In PubChem BioAssay (EPA / NIEHS):
Several values for one entry are separate records, joined by “and”; a condition that tells them apart may be missing. Equal entries are not always repeated. Records with an inconclusive call do not appear. More than one record can exist for a structure, and the calls need not agree. Activity calls are given as the source filed them. How the source made its calls: active means hit-call score of the fitted dose curve at least 0.9, where 1 is the maximum; inconclusive means response in the unintended direction; inactive means score below 0.9.

These compounds were tested against Cellular tumor antigen p53 (Homo sapiens) (UniProt P04637) (assay: TOX21_p53_BLA_p3_ratio: Tox21 HCT-116 p53 Agonism Beta-lactamase Assay, Ratio, Phase 3 (AID 2283596)).
Cellular tumor antigen p53 (Homo sapiens), sequence (P04637 whole entry, looked up, the tested form may be a part): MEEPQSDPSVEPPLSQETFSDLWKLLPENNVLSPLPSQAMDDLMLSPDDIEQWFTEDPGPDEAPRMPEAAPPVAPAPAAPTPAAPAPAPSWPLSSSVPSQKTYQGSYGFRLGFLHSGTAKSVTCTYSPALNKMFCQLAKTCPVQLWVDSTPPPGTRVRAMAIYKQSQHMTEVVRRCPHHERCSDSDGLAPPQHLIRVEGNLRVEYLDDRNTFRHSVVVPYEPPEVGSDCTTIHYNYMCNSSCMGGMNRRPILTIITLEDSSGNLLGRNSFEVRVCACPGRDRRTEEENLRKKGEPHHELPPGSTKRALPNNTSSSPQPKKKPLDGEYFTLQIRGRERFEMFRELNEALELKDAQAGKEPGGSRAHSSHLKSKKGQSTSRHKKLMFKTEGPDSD
From the text: TOX21_p53_BLA_p3 is a cell-based, single-readout assay that uses HCT116, a human intestinal cell line, […] in a 1536-well plate.TOX21_p53_BLA_p3_ratio is an assay readout measuring reporter gene via receptor activity and designed using inducible reporter (beta lactamase induction) detected with GAL4 b-lactamase reporter gene. The signal is derived from the ratio of cleaved (ch2) to uncleaved (ch1) reporter gene substrate used as the measure of target activity.Data from the assay component TOX21_p53_BLA_p3_ratio was analyzed into 1 assay endpoint. This assay endpoint, TOX21_p53_BLA_p3_ratio, was analyzed in the positive analysis fitting direction relative to DMSO as the negative control and baseline of activity. Using a type of inducible reporter, gain-of-signal activity can be used to understand changes in the reporter gene as they relate to the gene TP53. Furthermore, this assay endpoint can be referred to as a primary readout, because this assay has produced multiple assay endpoints where this ratio serves a reporter gene function to understand target activity. To generalize the intended target to other relatable targets, this assay endpoint is annotated to the DNA binding intended target family, where the subfamily is tumor suppressor.
Thawing Method: Place 14 mL of pre-warmed thaw medium into a 15 mL of conical tub. Remove the vial of cells to be thawed from liquid nitrogen and thaw rapidly by placing at 37C in a water bath with gentle agitation for 1-2 minutes. Decontaminate the vial by wiping with 70% ethanol before opening in a biological safety cabinet. Transfer the vial contents drop-wise into 14 mL of thaw medium in a sterile 15-mL conical tub. Centrifuge cells at 900 rpm for 4 minutes and resuspend in thaw medium. Transfer contents to the T75 tissue culture flask containing Thaw Medium and place flask in a humidified 37C/5% CO2 incubator. Switch to growth medium at first passage.Propagation Method: Aspirate medium, rinse once in DPBS, add 0.25% Trypsin/EDTA and swirl to coat the cell evenly. Add an equal volume of Growth Medium to inactivate Trypsin after 2-3 minutes incubation at 37C. Centrifuge cells at 900 rpm for 4 minutes and resuspend in growth medium. Cell should be passage or fed at least twice a week.Assay Protocol: Harvest cells from culture in growth medium and resuspend in assay medium. 2.2 Dispense 4000 cells/5 uL/well into 1536-well black/clear bottom plates using a Multidrop dispenser. After the cells were incubated at 37C for 5 hours, 23 nL of compounds dissolved in DMSO were transferred to the assay plate by a PinTool resulting in a 217-fold dilution. Incubate the plates for 16 hours at 37C, 5% CO2. Add 1 uL of 6X LiveBLAzer FRET B/G (CCF4-AM) Substrate Mixture to each well using a BioRAPTR dispenser and incubate the plates at room temperature for 2 hours. Measure fluorescence intensity at 460 and 530 nm emission and 405 nm excitation by an Envision detector. Data is expressed as the ratio of 460nm/530nm emissions. Add 4 uL of Cell-titer Glo to each well using BioRAPTR and incubate the plates at room temperature for 2 hours. Measure fluorescence intensity by a VewLux plate reader.

| SMILES | outcome | AC50 |
| --- | --- | --- |
| COCCCOc1ccnc(CS(=O)c2nc3ccccc3[nH]2)c1C (stereo not given) | inactive | – |
| CCC(=O)OCCC(C)CCC=C(C)C (stereo not given) | inactive | – |
| CC(C)C(C)(C)C(C)(C)C(C)(C)S | inactive | – |
| CC(C)(C)c1cc(CCC(=O)NN)cc(C(C)(C)C)c1O | inactive | – |
| O=C(OCc1ccccc1)C(=O)OCc1ccccc1 | inactive | – |
| CC(=O)OCc1ccc2c(c1)OCO2 | inactive | – |
| CC1=CCC(O)(C(C)C)CC1 (stereo not given) | inactive | – |
| O=[N+]([O-])c1cc(C(F)(F)F)ccc1Cl | inactive | – |
| CCCCCCCCCCCCCCCC(=O)O | inactive | – |
| O=C(O)c1cccc(C(F)(F)F)c1 | inactive | – |
| C[C@H]1C[C@H]2[C@@H]3CCC4=CC(=O)C=C[C@]4(C)[C@@]3(F)[C@@H](O)C[C@]2(C)[C@@]1(O)C(=O)COP(=O)(O)O | inactive | – |
| BrC1CCC(Br)C(Br)CCC(Br)C(Br)CCC1Br (stereo not given) | – | 65.6 µM (active) and 38.4 µM (active) |
| Cc1ccc(O)c(C(C)(C)C)c1 | inactive | 49.1 µM (active) |
| CC(C)(N)CO | inactive | – |
| CCn1c2ccccc2c2cc(N)ccc21 | inactive | 68 µM (active) |
| O=C(O)Cc1cccc2ccccc12 | inactive | – |
| CC1(CO)CN(c2ccccc2)NC1=O (stereo not given) | inactive | – |
| C=CC(C)(CCC=C(C)C)OC=O (stereo not given) | inactive | – |
| CCCCCCCCC | inactive | – |

| SMILES | outcome | AC50 |
| --- | --- | --- |
| O=C(O)CCCCC1CCSS1 (stereo not given) | inactive | – |
| CCCCCC(CO)CCC (stereo not given) | inactive | – |
| O=C1c2ccccc2C(=O)N1SC1CCCCC1 | inactive | 57 µM (active) |
| CNCCCC12CCC(c3ccccc31)c1ccccc12 | inactive | – |
| FC1(F)C(F)(F)C(F)(F)C2(F)C(F)(C1(F)F)C(F)(F)C(F)(F)C1(F)C(F)(F)C(F)(F)C(F)(F)C(F)(F)C12F (stereo not given) | inactive | – |
| CC(C)(C)C(=O)c1ccccc1 | inactive | – |
| CC(=O)O[C@]1(C(C)=O)CC[C@H]2[C@@H]3C[C@H](C)C4=CC(=O)CC[C@]4(C)[C@H]3CC[C@@]21C | inactive | – |
| C#C[C@]1(O)CC[C@H]2[C@@H]3CCC4=Cc5oncc5C[C@]4(C)[C@H]3CC[C@@]21C | inactive | – |
| COC(=O)OC | inactive | – |
| Cc1ccc2ccccc2n1 | inactive | – |
| CC(C)CCCCCCCOC(=O)c1ccc(C(=O)OCCCCCCCC(C)C)c(C(=O)OCCCCCCCC(C)C)c1 | inactive | – |
| CCCCN | inactive | – |
| Cc1ccc(C(=O)c2cc(O)c(O)c([N+](=O)[O-])c2)cc1 | inactive | – |
| NCCCCCCN | inactive | – |
| CCN(CC)c1ccc(C(=C2C=CC(=[N+](CC)CC)C=C2)c2ccc(S(=O)(=O)O)cc2S(=O)(=O)[O-])cc1 | inactive | – |
| CC1(C)CCC(C)(C)c2cc(C(=O)Nc3ccc(C(=O)O)cc3)ccc21 | – | 72.4 µM (active) |
| Cc1ccccc1C=O | inactive | – |
| CC(C)Oc1ccccc1O | inactive | – |
